Experimental data: the supplement of paper PMC3545927
The list shows a part of the results. No count for the full screen is at hand.

Molecular target: furin, P09958
Experiment: furin cleavage Z-score vs untreated control; higher = more cleavage, active = 3.5 or more, inactive = 1 or less, 8 variable residues between constant flanks
Procedure, shortened: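 Furin-free reactions served as the baseline for the cleavage Z-score, which is the log read count lowess-adjusted and scaled by median absolute deviation. Counts came from released DNA, adapter-tagged by PCR and sequenced. Purified furin had cut 8-mer peptides fused to a cDNA oligonucleotide on magnetic beads during 7.5, 15 or 30 min at 1:10 enzyme:substrate.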
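Further: purified furin at 1:10 enzyme:substrate in 50 mM HEPES pH 7.5.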

Chain of furin, P09958 (P09958 whole entry): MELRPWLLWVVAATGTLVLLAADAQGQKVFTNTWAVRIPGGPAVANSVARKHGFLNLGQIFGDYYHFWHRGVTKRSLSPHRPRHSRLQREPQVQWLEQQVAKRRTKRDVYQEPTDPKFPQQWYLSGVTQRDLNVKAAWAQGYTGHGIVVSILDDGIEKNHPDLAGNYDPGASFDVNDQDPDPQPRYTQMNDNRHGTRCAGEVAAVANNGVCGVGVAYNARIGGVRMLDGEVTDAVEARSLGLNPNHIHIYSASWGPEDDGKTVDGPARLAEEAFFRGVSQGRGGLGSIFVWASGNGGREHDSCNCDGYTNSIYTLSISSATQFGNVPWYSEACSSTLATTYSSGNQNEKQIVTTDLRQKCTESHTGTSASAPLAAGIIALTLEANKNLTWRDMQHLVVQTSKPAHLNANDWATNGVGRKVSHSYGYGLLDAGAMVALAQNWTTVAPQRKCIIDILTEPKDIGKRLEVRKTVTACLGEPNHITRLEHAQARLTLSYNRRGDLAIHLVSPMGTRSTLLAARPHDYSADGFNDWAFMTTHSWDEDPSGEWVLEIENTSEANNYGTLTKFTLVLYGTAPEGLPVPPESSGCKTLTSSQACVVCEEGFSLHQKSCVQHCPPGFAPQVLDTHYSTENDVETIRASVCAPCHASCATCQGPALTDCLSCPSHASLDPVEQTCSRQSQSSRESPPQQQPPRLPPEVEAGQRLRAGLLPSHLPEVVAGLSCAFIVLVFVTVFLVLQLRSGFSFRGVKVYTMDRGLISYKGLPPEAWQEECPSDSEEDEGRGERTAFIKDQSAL

| Sequence | furin cleavage Z-score (7.5 min) | furin cleavage Z-score (15 min) | furin cleavage Z-score (30 min) |
| --- | --- | --- | --- |
| CAVSKGWRLLAGNASASA [HC670] | 0.0516 (inactive) | -0.975 (inactive) | -0.799 (inactive) |
| CAWGENDTDVAGNASASA [HC425] | -1.56 (inactive) | -0.446 (inactive) | -2.12 (inactive) |
| CALDGVRLHRAGNASASA [HC1223] | -1.06 (inactive) | 0.461 (inactive) | -0.00108 (inactive) |
| CALVVTSTWVAGNASASA [HC2145] | -0.711 (inactive) | -0.969 (inactive) | -0.561 (inactive) |
| CAEVWTSTWVAGNASASA [HC2188] | 0.933 (inactive) | 0.313 (inactive) | 0.822 (inactive) |
| CATEPCSGSWAGNASASA [HC1852] | -0.934 (inactive) | -0.739 (inactive) | -1.88 (inactive) |
| CALKKRIKSVAGNASASA [FS-2123] | -0.488 (inactive) | -0.595 (inactive) | 0.647 (inactive) |
| CALRKRDVSVAGNASASA [FS-1676] | 4.02 (active) | 6.7 (active) | 7 (active) |
| CARPVRDDSVAGNASASA [FS-3029] | 0.58 (inactive) | -0.207 (inactive) | -0.229 (inactive) |
| CALSKRLGRSAGNASASA [FS-1644] | 9.63 (active) | 10.3 (active) | 7.46 (active) |
| CARRKRSIEEAGNASASA [FS-2230] | 9.81 (active) | 9.11 (active) | 9.55 (active) |
| CARRKRSPTQAGNASASA [FS-2069] | 11.3 (active) | 13.3 (active) | 8.55 (active) |
| CAEVPCHRLSAGNASASA [HC2385] | 0.65 (inactive) | 0.937 (inactive) | 2.67 |
| CAVAKAVDFIAGNASASA [HC755] | -0.603 (inactive) | -0.471 (inactive) | -1.43 (inactive) |
| CARRVRSVILAGNASASA [FS-2301] | -0.109 (inactive) | -0.0349 (inactive) | 1.3 |
| CALRKRLLRDAGNASASA [FS-686] | 9.49 (active) | 11.5 (active) | 8.89 (active) |
| CARRVRSAEEAGNASASA [FS-2376] | 7.77 (active) | 9.29 (active) | 6.7 (active) |
| CARQPRLVGAAGNASASA [FS-2171] | -0.691 (inactive) | -0.656 (inactive) | -0.39 (inactive) |
| CARALRNVWQAGNASASA [FS-1682] | -1.32 (inactive) | 1.58 | 0.167 (inactive) |
| CARRVRSRTHAGNASASA [FS-3071] | 0.143 (inactive) | 0.522 (inactive) | 1.9 |
| CARMKRKVGAAGNASASA [FS-1752] | 2.2 | 4.54 (active) | 4.95 (active) |
| CARASRDVAQAGNASASA [FS-1686] | 3.28 | 3.03 | 3.8 (active) |
| CALRKRLTPLAGNASASA [FS-1883] | -1.32 (inactive) | -0.87 (inactive) | 0.456 (inactive) |

| Sequence | furin cleavage Z-score (7.5 min) | furin cleavage Z-score (15 min) | furin cleavage Z-score (30 min) |
| --- | --- | --- | --- |
| CARASRDSSEAGNASASA [FS-2892] | -0.582 (inactive) | 0.0813 (inactive) | -0.0253 (inactive) |
| CAKCTTPCSGAGNASASA [HC1954] | -0.367 (inactive) | 0.0622 (inactive) | 0.776 (inactive) |
| CAEVVTSTWKAGNASASA [HC2254] | -0.33 (inactive) | -0.194 (inactive) | 1.09 |
| CAGVCCSMSYAGNASASA [HC1996] | -0.333 (inactive) | -0.0583 (inactive) | 0.735 (inactive) |
| CARRMRRAGQAGNASASA [FS-2178] | 3.82 (active) | 5.28 (active) | 6.43 (active) |
| CAQMYTNVDQAGNASASA [HC710] | 0.349 (inactive) | -0.937 (inactive) | 0.488 (inactive) |
| CALRKRSVDQAGNASASA [FS-1884] | 6.21 (active) | 7.15 (active) | 6.93 (active) |
| CARRKRAKVEAGNASASA [FS-3051] | 2.74 | 5.28 (active) | 7.03 (active) |
| CARRKRAVNPAGNASASA [FS-2294] | 5.19 (active) | 3.83 (active) | 4.64 (active) |
| CANWTRGERCAGNASASA [HC483] | 0.47 (inactive) | 1.14 | 0.279 (inactive) |
| CAFVVTSTWVAGNASASA [HC2147] | 0.62 (inactive) | 0.171 (inactive) | -0.5 (inactive) |
| CAGENLYFQGAGNASASA [TV2] | -1.7 (inactive) | -0.261 (inactive) | -0.768 (inactive) |
| CAVVCCHMSYAGNASASA [HC109] | 1.01 | -0.749 (inactive) | 0.554 (inactive) |
| CAGAYMSKAHAGNASASA [HC793] | -0.996 (inactive) | -1.61 (inactive) | -0.903 (inactive) |
| CASTPCSHHLAGNASASA [HC2535] | 0.275 (inactive) | 0.419 (inactive) | -0.167 (inactive) |
| CARRKRYRNFAGNASASA [FS-1836] | 1.23 | 0.582 (inactive) | 2.95 |
| CARRKKARGPAGNASASA [FS-2776] | 0.453 (inactive) | -0.0472 (inactive) | -0.48 (inactive) |
| CARRKRKEKQAGNASASA [FS-3231] | -1.72 (inactive) | -1.54 (inactive) | 0.219 (inactive) |
| CARRKRSVAQAGNASASA [FS-1919] | 4.44 (active) | 4.31 (active) | 4.11 (active) |
| CARRKRSRKPAGNASASA [FS-1835] | 6.72 (active) | 6.37 (active) | 6.82 (active) |
| CAREDRFFCPAGNASASA [FS-2001] | -0.0818 (inactive) | 0.295 (inactive) | -0.529 (inactive) |
| CARMKRSRCPAGNASASA [FS-2721] | 5.18 (active) | 7.21 (active) | 5.91 (active) |
| CARMKRFRVDAGNASASA [FS-2719] | -0.757 (inactive) | 0.996 (inactive) | 1.75 |
